From PubChem BioAssay (NCI) come the findings set out here.

The nature of assay [1]: NCI Yeast Anticancer Drug Screen. Data for the rad50 strain (AID 155).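 Note: 0% = growth of vehicle-only cultures of the same strain.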 The following applies: S. cerevisiae rad50 strain growth inhibition, stronger effect = higher value. The essentials:
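Genetically altered yeast (DNA repair pathway); compound treatment; growth inhibition vs vehicle ctrl.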

A short description of assay [2]: NCI Yeast Anticancer Drug Screen. Data for the mec2-1 strain (AID 157). The following applies: S. cerevisiae mec2-1 strain, stronger effect = higher value. Put shortly:
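Mutant yeast (mec2-1) grown with compound; growth inhibition relative to vehicle control reported.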

A short description of assay [3]: NCI Yeast Anticancer Drug Screen. Data for the sgs1 mgt1 strain (AID 161).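 Note: 0% = growth of cultures given vehicle only.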 The following applies: S. cerevisiae sgs1 mgt1 strain, stronger effect = higher value. The essentials: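 Percent growth inhibition was derived by comparing compound-exposed mutant yeast with vehicle-exposed cultures. The strain carries alterations in DNA damage repair.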
Assay [4] in a line: NCI Yeast Anticancer Drug Screen. Data for the cln2 rad14 strain (AID 165).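 Note: 0% = growth equal to vehicle treated cultures.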 The following applies: S. cerevisiae cln2 rad14 strain, stronger effect = higher value. Put shortly:
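Readout is yeast growth inhibition versus vehicle-treated controls, using a strain with cln2 and rad14 alterations exposed to compound.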

The nature of assay [5]: NCI Yeast Anticancer Drug Screen. Data for the bub3 strain (AID 167). The following applies: S. cerevisiae bub3 mutant strain, stronger effect = higher value. The essentials:
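Yeast carrying a defined mutation is treated with each compound, and growth is compared with that of vehicle-exposed cells to give inhibition.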

The nature of assay [6]: NCI Yeast Anticancer Drug Screen. Data for the mlh1 rad18 strain (AID 175). The following applies: S. cerevisiae mlh1 rad18 strain growth inhibition, stronger effect = higher value. Put shortly: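 Genetically defined yeast (DNA repair-deficient) exposed to compounds; growth inhibition determined relative to vehicle.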
Setting [7] is: at 5.0 µM (retest, dose inferred, filed as 0.5).
Where [8] appears, read: at 50.0 µM (retest, dose inferred, filed as 5.0).

The panel holds about 79,000 compounds, 15% with a hit somewhere; the sample as a whole holds those more often. A number with no mark means an inactive call. The source made the active and inactive calls. Cut-off read from the data, not from the text of the source: active = growth inhibition above about 70%; inactive = the rest.

Take `Oc1ccc(Cl)cc1C(c1cc(Cl)ccc1O)C(Cl)(Cl)Cl`: the growth inhibition in assay [1] (setting [7]) was 99% (active); in assay [1] (setting [8]) it was 99% (active); in assay [1] (at 50.0 µM) it was 99.5% (active); in assay [2] (setting [7]), 99% (active); in assay [2] (setting [8]) it was 99% (active); in assay [2] (at 50.0 µM), 99.6% (active). For the same compound, the growth inhibition was 100% (active) in assay [3] (setting [7]); 100% (active) in assay [3] (setting [8]); 99.4% (active) in assay [3] (at 50.0 µM); 99% (active) in assay [4] (setting [7]); 99% (active) in assay [4] (setting [8]); 99.1% (active) in assay [4] (at 50.0 µM). Also, the growth inhibition in assay [5] (setting [7]) is 100% (active); in assay [5] (setting [8]), 99% (active); in assay [5] (at 50.0 µM), 99.5% (active); in assay [6] (setting [7]) it was 99% (active); in assay [6] (setting [8]), 99% (active); in assay [6] (at 50.0 µM) it was 99.2% (active).
Consider `COc1cc(N(CCC#N)CCC#N)ccc1/C(N=Nc1ccc([N+](=O)[O-])cc1)=N/NC(=O)c1cc(Br)ccc1O`, for which the growth inhibition in assay [1] (setting [7]) was 6%; in assay [1] (setting [8]), 27%; in assay [1] (at 50.0 µM), 63%; in assay [2] (setting [7]) it was 14%; in assay [2] (setting [8]), 42%; in assay [2] (at 50.0 µM), 44.6%. Moreover, the growth inhibition was -6% in assay [3] (setting [7]); 35% in assay [3] (setting [8]); 40.6% in assay [3] (at 50.0 µM); 10% in assay [4] (setting [7]); 11% in assay [4] (setting [8]); 55.1% in assay [4] (at 50.0 µM). The growth inhibition is 8% in assay [5] (setting [7]); 48% in assay [5] (setting [8]); 51% in assay [5] (at 50.0 µM); 15% in assay [6] (setting [7]); 37% in assay [6] (setting [8]); 46.1% in assay [6] (at 50.0 µM).
For the compound `O=C1C=CC(=O)N1c1ccccc1`, the growth inhibition in assay [1] (setting [7]) was 95% (active); in assay [1] (setting [8]), 98% (active); in assay [1] (at 50.0 µM), 99.3% (active); in assay [2] (setting [7]), 99% (active); in assay [2] (setting [8]), 99% (active); in assay [2] (at 50.0 µM), 99.7% (active). The growth inhibition was 94% (active) in assay [3] (setting [7]); 99% (active) in assay [3] (setting [8]); 99.4% (active) in assay [3] (at 50.0 µM); 94% (active) in assay [4] (setting [7]); 99% (active) in assay [4] (setting [8]); 99% (active) in assay [4] (at 50.0 µM). For the same compound, the growth inhibition in assay [5] (setting [7]) was 99% (active); in assay [5] (setting [8]) it was 99% (active); in assay [5] (at 50.0 µM), 99.2% (active); in assay [6] (setting [7]) it was 90% (active); in assay [6] (setting [8]), 99% (active); in assay [6] (at 50.0 µM), 99.2% (active).
With `COc1cccc2c1C(=O)c1c(O)c3c(c(O)c1C2=O)C[C@@](O)(C(=O)CO)C[C@@H]3OC1CC(OC(C)=O)C(OC(C)=O)C(C)O1` (stereo not given in full), the growth inhibition in assay [1] (setting [7]) was 71% (active); in assay [1] (setting [8]), 98% (active); in assay [1] (at 50.0 µM), 86.8% (active); in assay [2] (setting [7]) it was 36%; in assay [2] (setting [8]), 99% (active); in assay [2] (at 50.0 µM) it was 87.5% (active). The growth inhibition in assay [3] (setting [7]) was 37%; in assay [3] (setting [8]), 99% (active); in assay [3] (at 50.0 µM), 90% (active); in assay [4] (setting [7]) it was 41%; in assay [4] (setting [8]) it was 99% (active); in assay [4] (at 50.0 µM), 88.7% (active). For the same compound, the growth inhibition was 42% in assay [5] (setting [7]); 99% (active) in assay [5] (setting [8]); 88.9% (active) in assay [5] (at 50.0 µM); 48% in assay [6] (setting [7]); 97% (active) in assay [6] (setting [8]); 91.6% (active) in assay [6] (at 50.0 µM).
Take `CCCCCCCCCCCC[n+]1ccccc1` (tested in a mixture with another compound): the growth inhibition is 34% in assay [1] (setting [7]); 96% (active) in assay [1] (setting [8]); 99.1% (active) in assay [1] (at 50.0 µM); 91% (active) in assay [2] (setting [7]); 96% (active) in assay [2] (setting [8]); 99.1% (active) in assay [2] (at 50.0 µM). Further, the growth inhibition was 31% in assay [3] (setting [7]); 97% (active) in assay [3] (setting [8]); 99.1% (active) in assay [3] (at 50.0 µM); 18% in assay [4] (setting [7]); 94% (active) in assay [4] (setting [8]); 98.5% (active) in assay [4] (at 50.0 µM). The growth inhibition is 88% (active) in assay [5] (setting [7]); 96% (active) in assay [5] (setting [8]); 99.2% (active) in assay [5] (at 50.0 µM); 21% in assay [6] (setting [7]); 95% (active) in assay [6] (setting [8]); 99% (active) in assay [6] (at 50.0 µM).
As for `Cc1c2c(c(C)c3c[n+](C)ccc13)Oc1ccccc1O2`, the growth inhibition in assay [1] (setting [7]) is 18%; in assay [1] (setting [8]), 24%; in assay [1] (at 50.0 µM) it was 25.4%; in assay [2] (setting [7]), 12%; in assay [2] (setting [8]), 19%; in assay [2] (at 50.0 µM), 61.6%. In addition, the growth inhibition in assay [3] (setting [7]) was 11%; in assay [3] (setting [8]), 21%; in assay [3] (at 50.0 µM) it was 80.5% (active); in assay [4] (setting [7]) it was 17%; in assay [4] (setting [8]), 20%; in assay [4] (at 50.0 µM) it was 62.1%. The growth inhibition was 28% in assay [5] (setting [7]); 31% in assay [5] (setting [8]); 85.6% (active) in assay [5] (at 50.0 µM); 24% in assay [6] (setting [7]); 15% in assay [6] (setting [8]); -20.6% in assay [6] (at 50.0 µM).
On to `O=C(NOC(=O)c1ccccc1)c1ccccc1`, for which the growth inhibition was 93% (active) in assay [1] (setting [7]); 98% (active) in assay [1] (setting [8]); 99.3% (active) in assay [1] (at 50.0 µM); 64% in assay [2] (setting [7]); 99% (active) in assay [2] (setting [8]); 99.5% (active) in assay [2] (at 50.0 µM). In addition, the growth inhibition in assay [3] (setting [7]) was 82% (active); in assay [3] (setting [8]), 99% (active); in assay [3] (at 50.0 µM), 99.5% (active); in assay [4] (setting [7]), 31%; in assay [4] (setting [8]), 99% (active); in assay [4] (at 50.0 µM) it was 99.3% (active). Besides, the growth inhibition in assay [5] (setting [7]) is 65%; in assay [5] (setting [8]), 99% (active); in assay [5] (at 50.0 µM) it was 99.3% (active); in assay [6] (setting [7]), 93% (active); in assay [6] (setting [8]) it was 99% (active); in assay [6] (at 50.0 µM), 99.3% (active).
Turning to `O=C(/C=C/c1ccccc1)CCC1C(=O)c2ccccc2C1=O`, the growth inhibition in assay [1] (setting [7]) is 24%; in assay [1] (setting [8]), 40%; in assay [1] (at 50.0 µM), 3.25%; in assay [2] (setting [7]), 10%; in assay [2] (setting [8]), 33%; in assay [2] (at 50.0 µM), -9%. Further, the growth inhibition in assay [3] (setting [7]) was 14%; in assay [3] (setting [8]), 42%; in assay [3] (at 50.0 µM) it was 1.05%; in assay [4] (setting [7]) it was 10%; in assay [4] (setting [8]) it was 20%; in assay [4] (at 50.0 µM), 17.8%. Further, the growth inhibition in assay [5] (setting [7]) is 12%; in assay [5] (setting [8]) it was 51%; in assay [5] (at 50.0 µM), -12.6%; in assay [6] (setting [7]) it was 22%; in assay [6] (setting [8]), 50%; in assay [6] (at 50.0 µM) it was 4.6%.
Turning to `Cc1nc(Sc2nc3ccc([N+](=O)[O-])cc3s2)sc1C`, the growth inhibition in assay [1] (setting [7]) was -8%; in assay [1] (setting [8]) it was 86% (active); in assay [1] (at 50.0 µM), 88.2% (active); in assay [2] (setting [7]) it was -12%; in assay [2] (setting [8]), 90% (active); in assay [2] (at 50.0 µM), 86.5% (active). Further, the growth inhibition in assay [3] (setting [7]) was -2%; in assay [3] (setting [8]) it was 92% (active); in assay [3] (at 50.0 µM) it was 84.1% (active); in assay [4] (setting [7]) it was -9%; in assay [4] (setting [8]), 85% (active); in assay [4] (at 50.0 µM), 46%. Also, the growth inhibition is -12% in assay [5] (setting [7]); 88% (active) in assay [5] (setting [8]); 57.3% in assay [5] (at 50.0 µM); -13% in assay [6] (setting [7]); 90% (active) in assay [6] (setting [8]); 93.6% (active) in assay [6] (at 50.0 µM).
For the compound `O=C(c1ccccc1)C(Br)C(Br)c1ccccc1` (stereo not given), the growth inhibition is 31% in assay [1] (setting [7]); 96% (active) in assay [1] (setting [8]); 97.7% (active) in assay [1] (at 50.0 µM); 27% in assay [2] (setting [7]); 98% (active) in assay [2] (setting [8]); 98.8% (active) in assay [2] (at 50.0 µM). The growth inhibition in assay [3] (setting [7]) was 38%; in assay [3] (setting [8]) it was 97% (active); in assay [3] (at 50.0 µM), 43.2%; in assay [4] (setting [7]) it was 18%; in assay [4] (setting [8]), 84% (active); in assay [4] (at 50.0 µM), 39.8%. For the same compound, the growth inhibition in assay [5] (setting [7]) was 22%; in assay [5] (setting [8]), 97% (active); in assay [5] (at 50.0 µM), 98.8% (active); in assay [6] (setting [7]), 43%; in assay [6] (setting [8]), 95% (active); in assay [6] (at 50.0 µM), 97.2% (active).
